Screens from PubChem BioAssay.
Most compounds without a hit are left out; they make up all but 21% or so of the library.
Pf growth 48h: P. falciparum growth inhibition at 48 hours (one generation); P. falciparum luciferase growth in erythrocytes, 48 h; AID 504832; Potency, µM (top dose mostly 28.7 µM), usual class: inhibitors; actives 5.9% (n = 310,000); active = well fitted inhibition curve with a large enough effect; inconclusive = small, poorly fitted or top-dose-only effect, or another doubt; inactive = no such curve, though single readings can be large or run the other way
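Read-out is firefly luciferase luminescence from an integrated reporter in P. falciparum, so falling signal marks reduced parasite growth. Infected erythrocytes were at 2% hematocrit and 0.1% parasitemia (final) in Albumax-supplemented RPMI 1640.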
Pf growth 96h: inhibits malaria parasite growth, 96 h | Potency, µM (titrated, usually from 28.7 µM), actives largely listed as inhibitors | actives 6.9% (n = 320,000) | P. falciparum luciferase reporter growth, 96 h; active = well fitted inhibition curve with a large enough effect; inconclusive = small, poorly fitted or top-dose-only effect, or another doubt; inactive = no such curve, though single readings can be large or run the other way
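Cell-based qHTS: luciferase-tagged P. falciparum in erythrocytes (2% hematocrit, 0.05% parasitemia final) incubated with compounds for 96 hours, 37 C, 5% CO2; luciferase detection reagent then added and luminescence measured.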
SARS PLP yeast: SARS-CoV PLP inhibition in yeast. S. cerevisiae expressing SARS-CoV PLpro, growth rescue. Potency, µM (highest dose often 32.9 µM), actives largely listed as activators. actives 0.19% (n = 330,000). AID 485353; note: nearly all actives have a fitted effect of over 55% in size
NS1 function inh: blocks influenza NS1 protein function | Potency, µM (highest dose often 46.1 µM) | actives 0.4% (n = 270,000) | AID 2326; note: actives are rising curves; nearly all actives have a fitted effect of over 50% in size
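A cell-based growth assay was used: compounds that relieve NS1-induced slow growth of budding yeast raise OD600. Assay medium was yeast nitrogen base with ammonium sulphate and -URA supplement, pH 6.0, with 2% galactose.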
Shiga toxin inh: blocks Shiga toxin action in Vero cells | inhibition, % at 38.7 µM | AID 2315 | Vero cells, Shiga toxin protein synthesis inhibition reporter | actives 9.2% (n = 290,000); in the data active = inhibition mostly above about 28%, no sharp cut-off; inactive = mostly below about 43%
Cycloheximide cs: counter-screen hit for Shiga toxin inhibitors, cycloheximide | cell reporter, cycloheximide protein synthesis inhibition counterscreen | max response, % | actives 12% (n = 300,000); in the data active = max response mostly above about 13%, no sharp cut-off; inactive = mostly below about 14%; note: read at 38.3 µM for the half of the compounds with a filed dose
Hits are given with their value; [ ] = another dose, or the depositor's remark. Unless noted, calls come from the whole dose curve.

What do the screens show for `Cc1cccc(/C=C2/SC(=O)N(Cc3ccccc3)C2=O)n1`?
Pf growth 96h: 2.62µM; SARS PLP yeast: inactive; NS1 function inh: inactive; Shiga toxin inh: inactive; Cycloheximide cs: inactive

Results for Cc1[nH]c2ccccc2c1C(=O)CSC(=S)N(C)C ?
Pf growth 48h: inactive; Pf growth 96h: inactive; SARS PLP yeast: inactive; NS1 function inh: inactive; Shiga toxin inh: 73.8; Cycloheximide cs: 29.8

What do the screens show for `CCCCn1nc(CC(=O)O)c2ccccc2c1=O`?
Pf growth 48h: inactive; Pf growth 96h: 10µM; SARS PLP yeast: inactive; NS1 function inh: inactive; Shiga toxin inh: inactive; Cycloheximide cs: inactive

How did Cc1csc(CN(C)C(=O)c2cn(Cc3cccc4ccccc34)nn2)n1 do in these assays?
Pf growth 48h: inactive; Pf growth 96h: inactive; SARS PLP yeast: inactive; NS1 function inh: inactive; Shiga toxin inh: 35.8; Cycloheximide cs: inactive

How did CCOC(=O)c1sc2ncn(/N=C/c3ccc(O)c(OC)c3)c(=O)c2c1C do in these assays?
Pf growth 48h: inactive; Pf growth 96h: inactive; SARS PLP yeast: inactive; NS1 function inh: inactive; Shiga toxin inh: inactive; Cycloheximide cs: inactive

How did CCCCn1c2ccc(F)cc2c2nnc(SCCN3CCOCC3)nc21 do in these assays?
Pf growth 48h: inconclusive; Pf growth 96h: 2.6µM; SARS PLP yeast: inactive; NS1 function inh: inactive; Shiga toxin inh: inactive; Cycloheximide cs: inactive

Results for CN(Cc1ccc(OCC(O)CN2CCCCC2)cc1)Cc1ccnc2ccccc12 (stereo not given) ?
Pf growth 48h: 12µM; Pf growth 96h: inactive; SARS PLP yeast: inactive; NS1 function inh: inactive; Shiga toxin inh: inactive; Cycloheximide cs: inactive

How did CC(C)C(=O)NC(Nc1cc(C(F)(F)F)ccc1Cl)C(Cl)(Cl)Cl (stereo not given) do in these assays?
Pf growth 48h: inconclusive; Pf growth 96h: 13.1µM; SARS PLP yeast: inactive; NS1 function inh: inactive; Shiga toxin inh: inactive; Cycloheximide cs: inactive

How did C=CCOc1ccc(CNc2nccs2)cc1 do in these assays?
Pf growth 48h: inactive; Pf growth 96h: inconclusive; SARS PLP yeast: inactive; NS1 function inh: inactive; Shiga toxin inh: 55; Cycloheximide cs: 22

Results for CCC(=O)Nc1ccc(NC(=O)c2ccco2)c(OC)c1 ?
Pf growth 48h: inactive; Pf growth 96h: inconclusive; SARS PLP yeast: inactive; NS1 function inh: inactive; Shiga toxin inh: 67.3; Cycloheximide cs: 30.1

What do the screens show for `Cc1c(-c2ccccc2)[n+](=O)c(-c2ccco2)c(C)n1[O-]`?
Pf growth 48h: inactive; Pf growth 96h: 5.22µM; SARS PLP yeast: inactive; NS1 function inh: inactive; Shiga toxin inh: inactive; Cycloheximide cs: inactive

What do the screens show for `O=C(COC(=O)CNC(=O)c1sc2ccccc2c1Cl)Nc1cc(Cl)cc(Cl)c1`?
Pf growth 48h: inactive[5.75 µM]; Pf growth 96h: inactive; SARS PLP yeast: inactive; Shiga toxin inh: inactive; Cycloheximide cs: inactive

What do the screens show for `COc1ccc(S(=O)(=O)N(C)C[C@H]2Oc3ccc(NC(=O)c4ccncc4)cc3C(=O)N([C@H](C)CO)C[C@@H]2C)cc1`?
SARS PLP yeast: inactive

How did Cc1ccc(NC(=O)c2ccccc2Br)cc1S(=O)(=O)N(C)C do in these assays?
Pf growth 48h: inconclusive; Pf growth 96h: inconclusive; SARS PLP yeast: inactive; Shiga toxin inh: inactive; Cycloheximide cs: inactive

Results for CCOc1ccccc1NC(=O)Nc1ccc(Cl)cc1 ?
Pf growth 48h: inconclusive; Pf growth 96h: inconclusive; SARS PLP yeast: inactive; NS1 function inh: inconclusive; Shiga toxin inh: 41; Cycloheximide cs: 76

How did Cc1csc(CN(C)C(=O)C2CCC(=O)N(CCCc3ccccc3)C2)n1 (stereo not given) do in these assays?
Pf growth 48h: inactive; Pf growth 96h: inconclusive; SARS PLP yeast: inactive; NS1 function inh: inactive; Shiga toxin inh: inactive; Cycloheximide cs: inactive

What do the screens show for `COc1ccccc1N1CCN(CCCCN2C(=O)C3CCCCN3C2=O)CC1` (stereo not given)?
Pf growth 48h: inactive; Pf growth 96h: 8.28µM; SARS PLP yeast: inactive; NS1 function inh: inactive; Cycloheximide cs: inactive

What do the screens show for `Cc1ccc(S(=O)(=O)N2CCN(Cc3nnc(-c4c(-c5ccccc5)noc4C)o3)CC2)cc1`?
Pf growth 48h: inconclusive; Pf growth 96h: inconclusive; SARS PLP yeast: inactive

How did O=C(NNC(=O)c1ccc2ccccc2n1)c1ccc(O)cc1 do in these assays?
Pf growth 48h: inconclusive; Pf growth 96h: inconclusive; SARS PLP yeast: inactive

How did C=CCOc1ccccc1CN1CCC(Cc2ccccc2)CC1 do in these assays?
Pf growth 48h: inactive; Pf growth 96h: inconclusive; SARS PLP yeast: inactive; NS1 function inh: inactive; Shiga toxin inh: inactive; Cycloheximide cs: inactive

How did Nc1ccc2[nH]ncc2c1 do in these assays?
Pf growth 48h: inactive; Pf growth 96h: inconclusive; SARS PLP yeast: inactive; NS1 function inh: inconclusive; Shiga toxin inh: inactive; Cycloheximide cs: inactive

How did C=CCNC(=O)C1CCN(S(=O)(=O)c2cccs2)CC1 do in these assays?
Pf growth 48h: inactive; Pf growth 96h: inactive; SARS PLP yeast: inactive; NS1 function inh: inactive; Shiga toxin inh: inactive; Cycloheximide cs: inactive

What do the screens show for `O=C1C=C(c2ccc3c(c2)OCO3)C[C@@H](c2ccc(F)cc2)C1`?
Pf growth 48h: inactive; Pf growth 96h: inactive; SARS PLP yeast: inactive

What do the screens show for `COc1ccccc1N/N=C(\C#N)C(=N)N1CCOCC1`?
Pf growth 48h: inactive; Pf growth 96h: inactive; SARS PLP yeast: inactive; Shiga toxin inh: inactive; Cycloheximide cs: inactive

How did COC(=O)CSc1nc2ccccc2o1 do in these assays?
Pf growth 48h: inactive; Pf growth 96h: inactive; SARS PLP yeast: inactive; NS1 function inh: inactive; Shiga toxin inh: inactive; Cycloheximide cs: inactive

Results for O=C(NC(=S)NC(CO)Cc1ccccc1)c1ccc(F)cc1 (stereo not given) ?
Pf growth 48h: inactive; Pf growth 96h: inactive; SARS PLP yeast: inactive; NS1 function inh: inactive; Shiga toxin inh: 50.6; Cycloheximide cs: 18.8

What do the screens show for `Cc1ccc2nc(SCC(=O)c3c(N)n(C)c(=O)n(C)c3=O)[nH]c2c1`?
Pf growth 48h: inactive; Pf growth 96h: inactive; SARS PLP yeast: inactive; Shiga toxin inh: inactive; Cycloheximide cs: inactive

How did C/C(=N\Nc1nc(C)cc(-c2ccccc2)n1)c1ccccc1 do in these assays?
Pf growth 48h: inconclusive; Pf growth 96h: inactive; SARS PLP yeast: inactive; NS1 function inh: inactive; Shiga toxin inh: inactive; Cycloheximide cs: 16.7

How did CCOC(=O)c1ccc(-c2cccc(C(F)(F)F)c2)nc1C do in these assays?
Pf growth 48h: inactive; Pf growth 96h: inactive; SARS PLP yeast: inactive; NS1 function inh: inactive; Shiga toxin inh: inactive; Cycloheximide cs: 16.9

How did CC(C)C(=O)Nc1cccc(C(=O)Nc2nccs2)c1 do in these assays?
Pf growth 48h: inactive; Pf growth 96h: inactive; SARS PLP yeast: inactive; NS1 function inh: inactive; Shiga toxin inh: inactive; Cycloheximide cs: 15

How did C=CCn1c(-c2cccc(OC)c2)nc2nc3ccccc3nc21 do in these assays?
Pf growth 48h: inactive; Pf growth 96h: inactive; SARS PLP yeast: inconclusive; NS1 function inh: inactive; Shiga toxin inh: inactive; Cycloheximide cs: 32
